# Experimental data from PubChem BioAssay (NCATS).
# Inconclusive results are not listed. Where a call stands in place of a potency, no number is given. The source made the active and inactive calls. The call rests on the fitted dose curve; in most records, active means well fitted curve in the direction sought with a large enough effect; inconclusive means small, poorly fitted or top-dose-only effect, or another doubt; inactive means no such curve, though single readings can be large; an effect the other way counts as inactive or inconclusive.
# How the values were obtained:
# MCC-13 = assay: qHTS assay to identify novel small-molecules to repurpose for Merkel cell carcinoma treatment (AID 1296009); conditions: MCC and control cell lines, CellTiter-Glo viability, 72 h; series mostly up to 46 µM; further: nearly all actives have a fitted effect of over 60% in size; further: potency means the concentration at half of the fitted maximal effect
# Procedure, shortened: (§1)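 Viability readout: ATP luminescence (CellTiter-Glo) after 72 hr drug exposure at 37 degree celsius. Dose-response format was 8 points for NPC and 11 points for MIPE; data normalized to in-plate controls.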
# MCC-26 = assay: as above; conditions: MCC and control cell lines, CellTiter-Glo viability, 72 h; series mostly up to 46 µM
# Procedure, shortened: as §1
# MKL-1 = assay: as above; conditions: MCC and control cell lines, CellTiter-Glo viability, 72 h; series mostly up to 46 µM
# Procedure, shortened: as §1
# WaGa = assay: as above; conditions: MCC and control cell lines, CellTiter-Glo viability, 72 h; series mostly up to 46 µM
# Procedure, shortened: as §1
# MKL-2 = assay: as above; conditions: MCC and control cell lines, CellTiter-Glo viability, 72 h; series mostly up to 46 µM
# Procedure, shortened: as §1
# UISO = assay: as above; conditions: MCC and control cell lines, CellTiter-Glo viability, 72 h; series mostly up to 46 µM
# Procedure, shortened: as §1
# JEG-3 = assay: Primary qHTS to identify gynecologic anti-cancer compounds using libraries of approved drugs and bioactive compounds (AID 1345084); conditions: Gynecologic cancer cell panel viability, ATPlite luminescence, 48 h; series mostly up to 57.5 µM; further: nearly all actives have a fitted effect of over 55% in size; further: potency means the concentration at half of the fitted maximal effect
# Procedure, shortened: (§2)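 ATP-based viability (ATPlite), 1,000 cells/well, 16 h pre-incubation, 48 h compound at 37 C, 5% CO2, 15 min RT before read.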
# PA-1 = assay: as above; conditions: Gynecologic cancer cell panel viability, ATPlite luminescence, 48 h; series mostly up to 57.5 µM
# Procedure, shortened: as §2
# CASKI = assay: as above; conditions: Gynecologic cancer cell panel viability, ATPlite luminescence, 48 h; series mostly up to 57.5 µM
# Procedure, shortened: as §2
# SKOV3 = assay: as above; conditions: Gynecologic cancer cell panel viability, ATPlite luminescence, 48 h; series mostly up to 57.5 µM
# Procedure, shortened: as §2
# C33A = assay: as above; conditions: Gynecologic cancer cell panel viability, ATPlite luminescence, 48 h; series mostly up to 57.5 µM
# Procedure, shortened: as §2
# Es-2 = assay: as above; conditions: Gynecologic cancer cell panel viability, ATPlite luminescence, 48 h; series mostly up to 57.5 µM
# Procedure, shortened: as §2
# HeLa = assay: as above; conditions: Gynecologic cancer cell panel viability, ATPlite luminescence, 48 h; series mostly up to 57.5 µM
# Procedure, shortened: as §2
# Hek293T = assay: as above; conditions: Gynecologic cancer cell panel viability, ATPlite luminescence, 48 h, control line for the selectivity index; series mostly up to 57.5 µM
# Procedure, shortened: as §2
# OV90 = assay: as above; conditions: Gynecologic cancer cell panel viability, ATPlite luminescence, 48 h; series mostly up to 57.5 µM
# Procedure, shortened: as §2
# Tov112D = assay: as above; conditions: Gynecologic cancer cell panel viability, ATPlite luminescence, 48 h; series mostly up to 57.5 µM
# Procedure, shortened: as §2
# Tov-21-G = assay: as above; conditions: Gynecologic cancer cell panel viability, ATPlite luminescence, 48 h; series mostly up to 57.5 µM
# Procedure, shortened: as §2
# [1] = Drug repurposing screens with cells derived from glioblastoma tumor samples (AID 1345199); conditions: GBM patient neurospheres viability, ATP luminescence, 48 h; Potency: tumour line A; series mostly up to 46.1 µM; further: nearly all actives have a fitted effect of over 40% in size
# Procedure, shortened: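 Primary testing used CD133+ neurospheres from four GBM patients, seven concentrations, 48 h exposure and ATP-based viability; confirmation added three slower-growing patient lines.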
# NIH3T3 = assay: qHTS assay to identify novel small-molecules to repurpose for Merkel cell carcinoma treatment (AID 1296009); conditions: MCC and control cell lines, CellTiter-Glo viability, 72 h; at 44.8 µM (top of the series) unless noted; further: nearly all actives have a fitted effect of over 60% in size; further: potency means the concentration at half of the fitted maximal effect
# Procedure, shortened: as §1
smiles,measurement,setting,value
C[C@H](NC(=O)C(C#N)=Cc1cccc(Br)n1)c1ccccc1,Potency,MCC-13,inactive
same,Potency,MCC-26,inactive
same,Potency,MKL-1,inactive
same,Potency,WaGa,inactive
C[C@@H](Cc1cc2c(c(C(N)=O)c1)N(CCCO)CC2)NCCOc1ccccc1OCC(F)(F)F,Potency,MCC-13,inactive
same,Potency,MCC-26,inactive
same,Potency,MKL-1,inactive
same,Potency,MKL-2,inactive
same,Potency,UISO,inactive
same,Potency,WaGa,inactive
same,Potency,JEG-3,inactive
same,Potency,PA-1,31.6 µM (active)
Nc1ccc(C(=O)Nc2cccc(-c3nc(N4CCOCC4)c4oc5ncccc5c4n3)c2)cn1,Potency,MCC-13,inactive
same,Potency,MCC-26,inactive
same,Potency,MKL-1,inactive
same,Potency,MKL-2,inactive
same,Potency,UISO,inactive
same,Potency,CASKI,14.1 µM (active)
same,Potency,PA-1,3.16 µM (active)
same,Potency,SKOV3,15.8 µM (active)
CCC[C@H]1C[C@H](C(=O)N[C@@H]([C@@H]2O[C@@H](SC)[C@@H](O)[C@@H](O)[C@@H]2O)[C@H](C)Cl)N(C)C1,Potency,MCC-13,inactive
same,Potency,MCC-26,inactive
same,Potency,MKL-1,inactive
same,Potency,MKL-2,inactive
same,Potency,UISO,inactive
same,Potency,WaGa,inactive
same,Potency,C33A,inactive
same,Potency,CASKI,inactive
same,Potency,Es-2,inactive
same,Potency,HeLa,inactive
same,Potency,Hek293T,inactive
same,Potency,JEG-3,inactive
same,Potency,OV90,inactive
same,Potency,PA-1,inactive
same,Potency,Tov112D,inactive
C#C[C@]1(O)CC[C@@H]2[C@@H]3CCc4cc(O)ccc4[C@H]3CC[C@@]21C,Potency,MCC-13,inactive
same,Potency,MCC-26,inactive
same,Potency,MKL-1,inactive
same,Potency,WaGa,inactive
CC(C)c1cc(C(C)C)c(CC(=O)NS(=O)(=O)Oc2c(C(C)C)cccc2C(C)C)c(C(C)C)c1,Potency,MCC-13,inactive
same,Potency,MCC-26,inactive
same,Potency,MKL-1,inactive
same,Potency,MKL-2,inactive
same,Potency,WaGa,inactive
same,Potency,C33A,inactive
same,Potency,CASKI,inactive
same,Potency,Es-2,inactive
same,Potency,JEG-3,inactive
same,Potency,OV90,inactive
same,Potency,SKOV3,inactive
same,Potency,Tov-21-G,inactive
same,Potency,Tov112D,inactive
CCOc1cc2ncc(C#N)c(Nc3ccc(OCc4ccccn4)c(Cl)c3)c2cc1NC(=O)C=CCN(C)C,Potency,MCC-13,inactive
same,Potency,MCC-26,inactive
same,Potency,MKL-1,inactive
same,Potency,WaGa,inactive
Nc1ccn(C[C@@H](CO)OCP(=O)(O)O)c(=O)n1,Potency,MCC-13,inactive
same,Potency,MCC-26,inactive
same,Potency,MKL-1,inactive
same,Potency,MKL-2,inactive
same,Potency,UISO,inactive
same,Potency,WaGa,inactive
same,Potency,[1],inactive
COc1cc2c(cc1OC)[C@@H]1C(=O)c3ccc4c(c3O[C@@H]1CO2)C=CC(C)(C)O4,Potency,MCC-13,inactive
same,Potency,MCC-26,inactive
same,Potency,MKL-1,1.87 µM (active)
same,Potency,MKL-2,0.935 µM (active)
same,Potency,WaGa,0.662 µM (active)
COc1cc(C)c(C=CC(C)=CC=CC(C)=CC(=O)O)c(C)c1C,Potency,MCC-13,inactive
same,Potency,MCC-26,inactive
same,Potency,MKL-1,inactive
same,Potency,UISO,inactive
same,Potency,WaGa,inactive
CC(Cc1ccc(O)c(O)c1)(NN)C(=O)O (stereo unspecified),Potency,MCC-13,inactive
same,Potency,MCC-26,inactive
same,Potency,MKL-1,inactive
same,Potency,UISO,inactive
same,Potency,WaGa,inactive
Cc1cnc(Nc2ccc(N3CCN(C)CC3)cc2)nc1Nc1cccc(S(=O)(=O)NC(C)(C)C)c1,Potency,MCC-13,16.6 µM (active)
same,Potency,MCC-26,8.33 µM (active)
same,Potency,MKL-1,10.5 µM (active)
same,Potency,MKL-2,10.5 µM (active)
same,Potency,WaGa,11.8 µM (active)
CC(=O)OC[C@@H]1O[C@@H](n2ccc(=O)[nH]c2=O)[C@H](OC(C)=O)[C@H]1OC(C)=O,Potency,MCC-13,inactive
same,Potency,MCC-26,inactive
same,Potency,MKL-1,inactive
same,Potency,UISO,inactive
same,Potency,WaGa,inactive
COc1ccc([C@@H]2CNC(=O)C2)cc1OC1CCCC1,Potency,MCC-13,inactive
same,Potency,MCC-26,inactive
same,Potency,MKL-1,inactive
same,outcome,NIH3T3,inactive
CN[C@@H]1C[C@H]2O[C@@](C)([C@H]1OC)n1c3ccccc3c3c4c(c5c6ccccc6n2c5c31)C(=O)N[C@H]4O,Potency,MCC-13,0.332 µM (active)
same,Potency,MCC-26,1.66 µM (active)
same,Potency,MKL-1,5.26 µM (active)
same,Potency,UISO,1.87 µM (active)
same,Potency,WaGa,1.32 µM (active)
CC(=O)O[C@]1(C(C)=O)CC[C@H]2[C@@H]3C=C(C)C4=CC(=O)CC[C@]4(C)[C@@H]3CC[C@@]21C,Potency,MCC-13,inactive
same,Potency,MCC-26,inactive
same,Potency,MKL-1,3.32 µM (active)
same,Potency,MKL-2,2.35 µM (active)
same,Potency,WaGa,1.87 µM (active)
CCCCCCCCCCCC(CC1OC(=O)C1CCCCCC)OC(=O)C(CC(C)C)NC=O (stereo unspecified),Potency,MCC-13,inactive
same,Potency,MCC-26,inactive
same,Potency,MKL-1,inactive
same,Potency,UISO,inactive
same,Potency,WaGa,inactive
CC(C)C[C@H](NC(=O)CNC(=O)c1cc(Cl)ccc1Cl)B1OC(=O)CC(CC(=O)O)(C(=O)O)O1 (stereo partly specified),Potency,MCC-13,1.18 µM (active)
same,Potency,MCC-26,0.59 µM (active)
same,Potency,MKL-1,0.743 µM (active)
same,Potency,MKL-2,0.187 µM (active)
same,Potency,WaGa,0.209 µM (active)
CC(O)(C#Cc1ccc2c(c1)N(c1nc(N)ncc1Cl)CC2)c1nccs1 (stereo unspecified),Potency,MCC-13,inactive
same,Potency,MCC-26,inactive
same,Potency,MKL-1,inactive
same,Potency,MKL-2,inactive
same,Potency,UISO,inactive
same,Potency,WaGa,inactive
same,Potency,C33A,inactive
same,Potency,CASKI,inactive
same,Potency,Es-2,inactive
same,Potency,HeLa,inactive
same,Potency,Hek293T,inactive
same,Potency,JEG-3,inactive
same,Potency,OV90,inactive
same,Potency,PA-1,inactive
same,Potency,SKOV3,inactive
same,Potency,Tov-21-G,inactive
same,Potency,Tov112D,inactive
Nc1ccn(C2CO[C@H](CO)O2)c(=O)n1 (stereo partly specified),Potency,MCC-13,inactive
same,Potency,MCC-26,inactive
same,Potency,MKL-1,inactive
same,Potency,MKL-2,inactive
same,Potency,UISO,inactive
same,Potency,WaGa,inactive
same,Potency,C33A,inactive
same,Potency,CASKI,inactive
same,Potency,Es-2,inactive
same,Potency,HeLa,inactive
same,Potency,Hek293T,inactive
same,Potency,JEG-3,inactive
same,Potency,OV90,inactive
same,Potency,PA-1,inactive
same,Potency,SKOV3,inactive
same,Potency,Tov-21-G,inactive
same,Potency,Tov112D,inactive
